This note sets out measurements from PubChem BioAssay.

Calls of active or inactive are those of the source.

For one experiment, the target named is Albumin (Bos taurus) (UniProt P02769). Kind of experiment: bovine serum albumin binders on microarray, profiling panel, artefact control for SMM control protein annotation, biochemical, small-molecule microarray, Alexa647 label, 635/667 nm fluorescence (AID 1118).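 Also: score merges 667 nm emission intensity and signal-to-noise per printed compound spot.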 To be noted: BSA-A647 binding, fluorescence 635 nm, higher = more signal.
Experiment [1] is described as follows: small-molecule microarray binders of probe aXIP, primary screen, biochemical, NeuroSMM set, 635/667 nm fluorescence (AID 1119).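 Also: probe is the protein aXip251-270 applied at 1 µg/mL to compound-printed slides; binding of probe to printed compounds measured as 667 nm fluorescence plus signal to noise.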 Conditions: higher = more signal, called active from +8 up or from −8 down.
Experiment [2] in a line: small-molecule binders of probe aNOTCH3, primary screen, biochemical, small-molecule microarray, 635/667 nm fluorescence (AID 1120).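 Also: probe is a biotin-tagged antibody raised against NOTCH3 rather than NOTCH3 protein; score merges spot fluorescence near 667 nm with spot signal to noise.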 Conditions: higher = more signal.
Experiment [3] is described as follows: small-molecule binders of probe aNOTCH2, primary screen, biochemical, small-molecule microarray, 635/667 nm fluorescence (AID 1121).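 Also: score merges feature fluorescence read at 667 nm with its signal to noise.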 Conditions: higher = more signal.
Experiment [4] deals with Carbonic anhydrase 2 (Homo sapiens) (UniProt P00918). Kind of experiment: CAII small-molecule binders, profiling panel, biochemical, small-molecule microarray, Alexa647-labelled CAII (AID 1122). Conditions: CAII-A647 binding fluorescence, higher = more signal.
Experiment [5] in a line: COS7 lysate on small-molecule microarray, probe aHis, 635 nm (AID 1123).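 Also: z-score combines 667nm fluorescence intensity with signal-to-noise per printed compound spot.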 To be noted: COS7 cell lysate, fluorescence, higher = more signal.
Experiment [6] can be described thus: compound binding in COS7 lysate, probe aLAP1, primary screen, cell lysate, small-molecule microarray (AID 1124).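 Also: lysate comes from COS7 cells expressing LAP1 and is applied at 0.3 µg/mL; score merges spot fluorescence near 667 nm with signal-to-noise over triplicate slides.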 Conditions: probe aLAP1, fluorescence, higher = more signal.
The test system of another experiment is Sam68 (KHDRBS1). Kind of experiment: Sam68 small-molecule binders, primary screen, biochemical, small-molecule microarray, 635 nm fluorescence (AID 1125).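 Also: score merges 667 nm channel intensity with signal to noise over triplicate slides.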 To be noted: small-molecule microarray binding, higher = more signal.
For experiment [7], the system named is Chordin-like protein 2 (CHRDL2). Kind of experiment: CHRDL2 small-molecule binders, primary screen, biochemical, small-molecule microarray, 635 nm fluorescence (AID 1126).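 Also: printed compound slides probed with Chrdl2 protein at 4 µg/mL for 1 h at 4 C; score merges 667 nm emission intensity with signal to noise over three replicate slides.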 To be noted: small-molecule microarray binding, fluorescence 635 nm; higher = more signal.
In experiment [8] the target is Concanavalin-A (Canavalia ensiformis) (UniProt P02866). Kind of experiment: ConA small-molecule binders, primary screen, artefact control for SMM control protein annotation, biochemical, small-molecule microarray, Alexa647 label, 635 nm (AID 1127).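 Also: z combines 667 nm emission intensity with signal-to-noise across three replicate slides.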 Conditions: ConA-A647 binding fluorescence, higher = more signal.
A short description of experiment [9]: anti-His antibody binders, primary screen, artefact control for SMM control protein annotation, biochemical, small-molecule microarray, 635 nm fluorescence (AID 1128).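 Also: score merges feature fluorescence with signal-to-noise for each printed compound spot.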 Conditions: anti-His Alexa647 antibody binding, higher = more signal.
The subject of experiment [10] is Human papillomavirus type 1a E7 protein (residues 1-88). Kind of experiment: HPV1a E7 small-molecule binders, primary screen, biochemical, small-molecule microarray, residues 1-88, 635 nm (AID 1129). Conditions: small-molecule microarray binding, fluorescence 635 nm; higher = more signal.
The target in experiment [11] is Focal adhesion kinase 1 (Homo sapiens) (UniProt Q05397). Kind of experiment: small-molecule microarray binders of FAK, primary screen, biochemical, 635/667 nm fluorescence, BSA, DTT (AID 1130).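 Also: composite of spot emission at 667 nm and signal to noise over triplicate slides.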 Conditions: PTK2 binding, 635 nm fluorescence, higher = more signal.
The subject of experiment [12] is Fibrinogen (Alexa647-labelled). The experiment is described as follows: fibrinogen binders on compound microarrays, profiling panel, artefact control for SMM control-protein annotation, biochemical, small-molecule microarray, 635/667 nm fluorescence (AID 1131).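 Also: z-score merges 667 nm fluorescence with per-spot signal-to-noise over triplicate slides.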 Conditions: fibrinogen-A647 binding fluorescence, higher = more signal.
Experiment [13] concerns the target Follistatin (Homo sapiens) (UniProt P19883). The experiment is described as follows: follistatin binders on small-molecule microarrays, primary screen, biochemical, small-molecule microarray, 635/667 nm fluorescence (AID 1132). To be noted: FST binding, 635 nm fluorescence, higher = more signal.
Experiment [14] has as its target Fibroblast growth factor 2 (Homo sapiens) (UniProt P09038). The experiment is described as follows: FGF2 binders on small-molecule microarrays, primary screen, biochemical, small-molecule microarray, 635/667 nm fluorescence (AID 1133). To be noted: small-molecule microarray binding, FGF2, fluorescence 635/667; higher = more signal.
Experiment [15] can be described thus: mitochondrial membrane potential change in A549 cells, profiling panel, cell-based, JC-1 fluorescence, basal, 24 h, 100 nL (AID 1138).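 Also: A549 lung adenocarcinoma cells under basal conditions with no added stimulus; test concentration not given here.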 To be noted: higher = more signal.
A further experiment has as its system Lefty1. Kind of experiment: Lefty1 binders on small-molecule microarrays, primary screen, biochemical, small-molecule microarray, 635/667 nm fluorescence (AID 1139). To be noted: small-molecule microarray binding, fluorescence 635/667; higher = more signal.
For experiment [16], the system named is wheat germ agglutinin (Triticum aestivum), Alexa647-labelled. The experiment is described as follows: wheat germ agglutinin binders on compound microarrays, profiling panel, artefact control for SMM control-protein annotation, biochemical, small-molecule microarray, 635/667 nm fluorescence (AID 1140).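 Also: score merges 667 nm feature emission with signal to noise over triplicate slides.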 Conditions: WGA-A647 binding, 635 nm fluorescence, higher = more signal.

In experiment [17] the target is Luciferin 4-monooxygenase (Photinus pyralis) (UniProt P08659). Kind of experiment: firefly luciferase enzyme inhibitors, primary screen, biochemical, luminescence, purified enzyme, 2006 set (AID 1141).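 Also: cell-free assay with purified firefly luciferase at 100 ng per well in PBS; test concentration not given here.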 To be noted: SteadyGlo luminescence, 30 min, higher = more signal, called active from +8 up or from −8 down.
Chain of Luciferin 4-monooxygenase (Photinus pyralis) (P08659 whole entry, looked up): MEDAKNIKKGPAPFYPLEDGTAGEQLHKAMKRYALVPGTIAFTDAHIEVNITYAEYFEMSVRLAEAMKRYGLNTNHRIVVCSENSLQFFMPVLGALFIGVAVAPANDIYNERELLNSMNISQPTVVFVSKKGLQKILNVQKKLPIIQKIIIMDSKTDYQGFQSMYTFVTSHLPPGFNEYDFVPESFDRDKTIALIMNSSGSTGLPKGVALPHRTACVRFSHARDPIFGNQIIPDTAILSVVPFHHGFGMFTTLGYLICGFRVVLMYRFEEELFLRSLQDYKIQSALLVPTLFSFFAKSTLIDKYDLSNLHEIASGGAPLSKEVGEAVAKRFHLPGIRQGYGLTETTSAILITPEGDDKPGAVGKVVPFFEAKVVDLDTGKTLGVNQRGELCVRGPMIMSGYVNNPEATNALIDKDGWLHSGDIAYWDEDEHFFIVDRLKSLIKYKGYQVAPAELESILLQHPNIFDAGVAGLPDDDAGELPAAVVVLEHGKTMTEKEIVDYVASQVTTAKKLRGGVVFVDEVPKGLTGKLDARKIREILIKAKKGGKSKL

Chain of Focal adhesion kinase 1 (Homo sapiens) (Q05397 whole entry, looked up): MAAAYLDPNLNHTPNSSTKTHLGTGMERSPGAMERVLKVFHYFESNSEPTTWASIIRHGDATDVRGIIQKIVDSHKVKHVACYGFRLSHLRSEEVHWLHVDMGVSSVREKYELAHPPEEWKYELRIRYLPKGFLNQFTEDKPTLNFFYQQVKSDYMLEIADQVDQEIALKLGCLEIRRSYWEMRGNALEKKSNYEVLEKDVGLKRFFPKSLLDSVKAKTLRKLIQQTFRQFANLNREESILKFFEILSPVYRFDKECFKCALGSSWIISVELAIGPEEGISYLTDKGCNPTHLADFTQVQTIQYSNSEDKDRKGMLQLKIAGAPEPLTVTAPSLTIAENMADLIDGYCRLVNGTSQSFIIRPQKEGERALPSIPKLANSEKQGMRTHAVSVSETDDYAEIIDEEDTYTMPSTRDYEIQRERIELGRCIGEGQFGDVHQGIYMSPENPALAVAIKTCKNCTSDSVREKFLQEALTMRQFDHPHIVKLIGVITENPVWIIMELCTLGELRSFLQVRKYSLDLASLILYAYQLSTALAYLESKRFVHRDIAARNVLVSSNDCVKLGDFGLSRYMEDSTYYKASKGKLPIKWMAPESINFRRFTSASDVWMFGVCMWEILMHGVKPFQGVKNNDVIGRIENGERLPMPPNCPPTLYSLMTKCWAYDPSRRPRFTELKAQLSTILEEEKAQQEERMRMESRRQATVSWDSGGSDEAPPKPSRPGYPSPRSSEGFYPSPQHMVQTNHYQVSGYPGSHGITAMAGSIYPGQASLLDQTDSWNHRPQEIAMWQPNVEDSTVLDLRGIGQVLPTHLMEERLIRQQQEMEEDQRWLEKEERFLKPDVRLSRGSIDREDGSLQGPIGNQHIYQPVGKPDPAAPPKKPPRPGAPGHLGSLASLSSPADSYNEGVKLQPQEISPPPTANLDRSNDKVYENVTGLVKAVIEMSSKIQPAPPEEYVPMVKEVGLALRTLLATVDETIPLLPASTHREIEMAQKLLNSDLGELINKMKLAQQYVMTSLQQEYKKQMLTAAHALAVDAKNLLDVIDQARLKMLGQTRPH
Chain of Follistatin (Homo sapiens) (P19883 whole entry, looked up): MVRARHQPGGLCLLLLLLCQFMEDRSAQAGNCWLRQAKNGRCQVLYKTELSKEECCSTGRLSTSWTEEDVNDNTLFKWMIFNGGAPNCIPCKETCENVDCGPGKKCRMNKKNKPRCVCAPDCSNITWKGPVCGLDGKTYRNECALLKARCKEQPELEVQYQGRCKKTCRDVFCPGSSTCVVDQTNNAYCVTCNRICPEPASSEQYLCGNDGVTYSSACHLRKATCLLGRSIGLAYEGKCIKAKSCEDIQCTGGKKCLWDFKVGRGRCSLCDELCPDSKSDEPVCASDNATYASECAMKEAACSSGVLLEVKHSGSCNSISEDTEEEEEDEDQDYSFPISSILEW
Chain of Albumin (Bos taurus) (P02769 whole entry, looked up): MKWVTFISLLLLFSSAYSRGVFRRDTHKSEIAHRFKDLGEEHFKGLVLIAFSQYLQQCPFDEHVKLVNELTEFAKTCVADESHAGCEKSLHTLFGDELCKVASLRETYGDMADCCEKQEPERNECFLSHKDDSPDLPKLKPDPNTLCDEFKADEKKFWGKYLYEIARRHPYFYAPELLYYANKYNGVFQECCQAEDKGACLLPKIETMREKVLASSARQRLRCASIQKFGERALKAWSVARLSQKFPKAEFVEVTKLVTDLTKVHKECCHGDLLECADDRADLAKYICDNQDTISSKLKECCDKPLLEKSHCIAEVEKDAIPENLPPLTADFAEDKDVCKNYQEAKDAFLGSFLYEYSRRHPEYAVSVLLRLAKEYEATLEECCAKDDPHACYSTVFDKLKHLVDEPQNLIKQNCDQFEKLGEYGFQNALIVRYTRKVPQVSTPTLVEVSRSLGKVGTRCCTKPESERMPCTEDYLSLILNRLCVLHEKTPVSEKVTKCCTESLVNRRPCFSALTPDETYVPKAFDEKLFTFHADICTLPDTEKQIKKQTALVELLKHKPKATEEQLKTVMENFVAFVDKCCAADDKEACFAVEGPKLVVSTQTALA
Chain of Fibroblast growth factor 2 (Homo sapiens) (P09038 whole entry, looked up): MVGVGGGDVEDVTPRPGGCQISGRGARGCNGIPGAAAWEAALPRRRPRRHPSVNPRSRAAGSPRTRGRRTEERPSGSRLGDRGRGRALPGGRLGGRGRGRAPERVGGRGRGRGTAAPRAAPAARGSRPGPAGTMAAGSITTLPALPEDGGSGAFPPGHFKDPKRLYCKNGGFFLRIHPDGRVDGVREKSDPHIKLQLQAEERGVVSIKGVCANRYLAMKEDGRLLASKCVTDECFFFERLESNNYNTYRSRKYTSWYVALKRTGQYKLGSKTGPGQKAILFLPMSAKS
Chain of Concanavalin-A (Canavalia ensiformis) (P02866 whole entry, looked up): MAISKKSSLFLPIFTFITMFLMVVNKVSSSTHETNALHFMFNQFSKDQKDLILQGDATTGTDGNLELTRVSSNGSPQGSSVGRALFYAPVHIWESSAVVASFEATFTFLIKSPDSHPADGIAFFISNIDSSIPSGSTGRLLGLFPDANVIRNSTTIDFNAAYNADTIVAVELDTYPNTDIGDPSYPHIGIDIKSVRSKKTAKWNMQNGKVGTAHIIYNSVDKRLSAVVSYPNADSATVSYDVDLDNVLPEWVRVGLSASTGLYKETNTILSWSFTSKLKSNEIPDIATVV

For `COC(=O)[C@H](C)NC(=O)CCC1CC(OC(=O)NCCc2ccc(F)cc2)CC2(CCCC(COC(=O)NCc3ccccc3)O2)O1` (stereo not given in full), the composite z-score with Albumin (Bos taurus) was 0.431; in [2], -0.0511; in experiment [3], -0.208; in experiment [4], 0.266; in experiment [5] it was 0.253; in experiment [6] it was -0.0955. In addition, the composite z-score in the experiment with Sam68 (KHDRBS1) amounted to 1.31; in experiment [7], 0.774; in experiment [8] it was 0.619; in experiment [9] it was 0.36; in experiment [10] it was 0.775; in [11] it was 0.0965. For the same compound, the composite z-score amounted to 0.911 in experiment [12]; 0.913 in experiment [13]; 1.13 in [14]; 0.875 in the experiment with Lefty1; 0.0915 in experiment [16]. Further, the composite Z-score in experiment [1] was 0.0852 (inactive). Also, the values for the z-score in [15] and in experiment [17] were 0.708 and 0.835 (inactive), respectively.

In the case of `COC(=O)[C@@H]1CC[C@H](C)[C@@H](c2ccc(C)cc2)N1C(=O)c1ccc(C=NO[C@@H](C)c2cc(-c3c(C)cc(C)cc3C)no2)cc1`, the composite z-score was 0.432 with Albumin (Bos taurus); -0.004 in [2]; -0.126 in experiment [3]; 0.154 in experiment [4]; -0.0142 in experiment [5]; -0.207 in experiment [6]. Moreover, the composite z-score in the experiment on Sam68 (KHDRBS1) was 1.2; in [7] it was 0.306; in experiment [8] it was 0.894; in experiment [9], -0.637; in [10], 0.706; in [11] it was 0.137. Also, the composite z-score amounted to 0.602 in experiment [12]; 0.365 in experiment [13]; 0.553 in experiment [14]; 0.677 with Lefty1; 0.0859 in experiment [16]. The composite Z-score in experiment [1] is -0.136 (inactive). For the same compound, the figures for the z-score in experiment [15] and in [17] were 1.65 and 0.195 (inactive), respectively.

As to `CC(CCN1CCCc2nc(C)c(C)cc21)=NO[C@@H](C)c1cn([C@H](CO)Cc2ccccc2)nn1`, the composite z-score was -0.139 with Albumin (Bos taurus); 0.184 in experiment [2]; -0.0282 in experiment [3]; 0.074 in experiment [4]; 0.531 in experiment [5]; -0.0771 in experiment [6]. Further, the composite z-score was 0.477 in the experiment on Sam68 (KHDRBS1); 0.801 in [7]; 0.497 in experiment [8]; 0.14 in experiment [9]; 0.0974 in experiment [10]; 0.338 in experiment [11]. Besides, the composite z-score was 0.279 in experiment [12]; 0.764 in [13]; 0.957 in [14]; 0.671 in the experiment on Lefty1; 0.152 in [16]. Further, the composite Z-score in experiment [1] is 0.344 (inactive). The results for the z-score in [15] and in experiment [17] were -0.088 and -0.224 (inactive), respectively.

Take `COc1ccc(-c2cnnc(CCCn3ccnc3-c3ccccc3)n2)cc1`: the composite z-score was 0.223 with Albumin (Bos taurus); 0.291 in [2]; -0.126 in experiment [3]; 0.536 in [4]; 0.0412 in experiment [5]; 1.08 in [6]. Also, the composite z-score stood at 0.943 in the experiment on Sam68 (KHDRBS1); 0.919 in [7]; 0.418 in experiment [8]; 1.39 in experiment [9]; 0.538 in [10]; 0.107 in experiment [11]. The composite z-score in [12] stood at 0.747; in experiment [13], 0.836; in experiment [14], 0.475; in the experiment on Lefty1 it was 0.592; in experiment [16], 0.138. The composite Z-score in experiment [1] is 0.391 (inactive). In addition, the z-score was 0.787 in [15] and 0.313 (inactive) in experiment [17].

`CCOC(=O)CCN1C(=O)[C@H]2[C@H]3[C@H](O)[C@H](O)CC(=NNC(=O)OCc4ccccc4)[C@H]3CC[C@H]2C1=O`: the composite z-score with Albumin (Bos taurus) was -0.914; in experiment [2] it was 0.232; in experiment [3] it was -0.0309; in [4], -0.67; in experiment [5], -1.26; in experiment [6], -0.0688. Besides, the composite z-score with Sam68 (KHDRBS1) is -1.01; in experiment [7], 1.4; in [8], -0.636; in [9], -0.954; in experiment [10], -0.746; in [11], -0.355. The composite z-score in experiment [12] was -0.714; in experiment [13], 0.44; in experiment [14] it was 0.386; in the experiment with Lefty1, 0.742; in [16], -0.547. Moreover, the composite Z-score in experiment [1] is 0.734 (inactive). The z-score in experiment [15] is -0.674; in experiment [17], 0.292 (inactive).

Regarding `CCN1C(C)=C(C(=O)OC)[C@@H](c2ccccc2)N2C(=O)[C@](O)(C(=O)OC)CC(C(C)=O)=C12`, the composite z-score with Albumin (Bos taurus) was -0.428; in experiment [2] it was -0.15; in experiment [3], -0.207; in experiment [4] it was -0.174; in experiment [5], -0.0478; in experiment [6] it was -0.152. The composite z-score with Sam68 (KHDRBS1) was -0.37; in [7], 0.285; in [8], 0.29; in experiment [9], -1.01; in experiment [10], 0.127; in experiment [11], 0.0644. Moreover, the composite z-score amounted to 0.123 in experiment [12]; 0.398 in experiment [13]; 0.0171 in experiment [14]; 0.638 in the experiment with Lefty1; 0.278 in experiment [16]. In addition, the composite Z-score in experiment [1] is -0.686 (inactive). Moreover, the z-score in experiment [15] was 1.07; in [17], -0.695 (inactive).
